Unmarked numbers belong to inactive results. Active and inactive are the calls of the source.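 Rule for the calls: active = compounds lowering colon cancer cell viability after pretreatment blocking the GSK3B kinase; inactive = the rest.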
Assay: growth inhibition of GSK3B-pretreated HCT116 cells – cell-based, CellTiter-Glo, 0.2 to 20 µM (AID 1117336)
Conditions: HCT116 viability after GSK3B inhibitor, at 20 µM, stronger effect = higher value

Structure (SMILES)	viability decrease
CCOC(=O)C1=C(C)NC(C)=C(C(=O)OC)C1c1cccc(Cl)c1Cl (stereo not drawn)	113% (active)
O=C(NCCN1CCOCC1)c1ccc(Cl)cc1	-7.6%
CCOc1cc(CC(=O)N[C@@H](CC(C)C)c2ccccc2N2CCCCC2)ccc1C(=O)O	70.5% (active)
COCCCC/C(=N\OCCN)c1ccc(C(F)(F)F)cc1	-112%
COc1ccccc1N1CCN(CC(O)COc2cccc3ccccc23)CC1 (stereo not drawn)	0.8%
CC(C)NCC(O)COc1ccc(CCOCC2CC2)cc1 (stereo not drawn)	-6.1%
COc1cc2nc(N3CCN(C(=O)C4CCCO4)CC3)nc(N)c2cc1OC (stereo not drawn)	7.5%
c1cnc(N2CCN(Cc3ccc4c(c3)OCO4)CC2)nc1	-13.4%
CCOC(=O)c1ncn2c1CN(C)C(=O)c1cc(F)ccc1-2	-39.4%
CC(C)NCC(O)COc1ccc(COCCOC(C)C)cc1 (stereo not drawn)	6.2%
CN1CCC(=C2c3ccccc3C=Cc3ccccc32)CC1	48.8%
Cc1ncc([N+](=O)[O-])n1CC(O)CCl (stereo not drawn)	-3.65%
CCc1oc2ccccc2c1C(=O)c1cc(Br)c(O)c(Br)c1	116% (active)
O=C(CCNNC(=O)c1ccncc1)NCc1ccccc1	29.1%
Oc1ccc(C2CNCCc3c2cc(O)c(O)c3Cl)cc1 (stereo not drawn)	66.2% (active)
O=C1CC2(CCCC2)CC(=O)N1CCCCN1CCN(c2ncccn2)CC1	20.1%
Cc1cccc(C)c1OCC(C)N (stereo not drawn)	3.4%
CN1CCC(=C2c3ccccc3CC(=O)c3sccc32)CC1	10.7%
